Measured values as given in PubChem BioAssay AID485346 (Sanford-Burnham Center for Chemical Genomics, 2010).
The campaign covered roughly 330,000 compounds. About 10,000 (3%) were called active.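 Rule for the calls: active = inhibition of at least 50% at 8 µM in the primary screen; inactive = the rest.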 Many of the other results were omitted from the sample, so actives are more common in it than they were.

Each compound was assayed against Protein Mdm4 (Homo sapiens) + E3 ubiquitin-protein ligase Mdm2 (Homo sapiens) (UniProt O15151+Q00987) (assay: disruptors of Mdm2/MdmX RING complex – cell-based, luminescence, split luciferase, SaOS-2, uHTS, primary screen (AID 485346)). Conditions: SaOS-2 split-luciferase Mdm2/MdmX complementation, at 8 µM, stronger effect = higher value.
Protein Mdm4 (Homo sapiens) + E3 ubiquitin-protein ligase Mdm2 (Homo sapiens), sequence (O15151 whole entry, looked up): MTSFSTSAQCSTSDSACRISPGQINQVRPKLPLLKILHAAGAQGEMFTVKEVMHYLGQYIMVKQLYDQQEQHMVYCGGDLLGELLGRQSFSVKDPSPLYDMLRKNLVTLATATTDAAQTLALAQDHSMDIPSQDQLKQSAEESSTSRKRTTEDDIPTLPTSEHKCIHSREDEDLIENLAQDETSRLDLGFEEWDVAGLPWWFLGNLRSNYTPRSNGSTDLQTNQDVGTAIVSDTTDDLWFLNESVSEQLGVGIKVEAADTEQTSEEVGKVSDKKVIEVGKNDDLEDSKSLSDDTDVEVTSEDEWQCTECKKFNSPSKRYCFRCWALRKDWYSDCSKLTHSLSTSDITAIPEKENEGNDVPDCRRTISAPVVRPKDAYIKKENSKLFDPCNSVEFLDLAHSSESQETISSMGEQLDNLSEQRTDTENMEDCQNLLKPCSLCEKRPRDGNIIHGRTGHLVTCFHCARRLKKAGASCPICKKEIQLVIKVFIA
Protein Mdm4 (Homo sapiens) + E3 ubiquitin-protein ligase Mdm2 (Homo sapiens), sequence (Q00987 whole entry, looked up): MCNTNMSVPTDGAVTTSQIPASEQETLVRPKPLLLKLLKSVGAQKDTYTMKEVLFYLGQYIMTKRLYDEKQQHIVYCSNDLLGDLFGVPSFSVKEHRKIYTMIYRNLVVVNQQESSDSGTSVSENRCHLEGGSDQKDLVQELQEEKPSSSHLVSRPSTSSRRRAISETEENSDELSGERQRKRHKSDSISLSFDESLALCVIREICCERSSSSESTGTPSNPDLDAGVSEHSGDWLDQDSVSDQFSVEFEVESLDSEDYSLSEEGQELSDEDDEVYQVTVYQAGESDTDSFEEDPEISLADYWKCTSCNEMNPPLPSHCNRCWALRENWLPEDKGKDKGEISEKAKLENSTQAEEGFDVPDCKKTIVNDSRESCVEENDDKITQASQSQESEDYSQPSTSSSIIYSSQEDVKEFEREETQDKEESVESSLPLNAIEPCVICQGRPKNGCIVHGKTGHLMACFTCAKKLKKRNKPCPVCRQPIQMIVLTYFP

SMILES	inhibition
Cc1cc(N/N=C\c2ccc(Br)cc2)nc(-n2nc(C)cc2C)n1	35.8% (inactive)
O=C(NCc1ccncc1)c1cccc(NS(=O)(=O)c2ccc(F)c(F)c2)c1	-23.7% (inactive)
CCC1CCCCN1CCCNC(=O)c1cc2c(Cl)nc3ccccc3c2s1 (centres undefined)	58.7% (active)
COc1ccc(Cc2nnc(N/N=C/c3ccccc3O)[nH]c2=O)cc1OC	66.5% (active)
CCOC(=O)[C@H]1[C@H]2COc3ccc(OC)cc3[C@@H]2N2C(=O)c3ccc(F)cc3NC(=O)[C@@]12C	17.8% (inactive)
O=C(CNC(=O)c1ccccc1Br)NNC(=O)c1cccs1	4.78% (inactive)
Nc1cc(N2CCCCCC2)c2nonc2c1[N+](=O)[O-]	25.5% (inactive)
C=CCC[C@H](Cc1ccc(F)cc1)C(=O)OC[C@@H](Cc1c[nH]c2ccccc12)NC(=O)[C@H](CC=C)CC(=O)N[C@H](CO)Cc1ccccc1	38.1% (inactive)
Cc1nc2nc(C)c(CCC(=O)N3CCN(c4ccccc4)CC3)c(C)n2n1	7.55% (inactive)
O=C(CNC(=O)Cc1ccccc1)N=Nc1c(O)[nH]c2ccc(Br)cc12	37.6% (inactive)
Cc1[nH]n(C(N)=S)c(=O)c1N=Nc1ccc(Cl)cc1Cl	-31.8% (inactive)
CC(C)C[C@H](NC(=O)Nc1cccc(C(F)(F)F)c1)C(=O)O	29.7% (inactive)
CC(C)(C)Nc1nc(-c2ccccn2)nc2ccccc12	87.5% (active)
OC(COc1ccc(F)cc1Cl)CN1CCc2ccccc2C1 (centres undefined)	-9.27% (inactive)
Cc1c(Cl)c([N+](=O)[O-])nn1Cc1ccc(C(=O)N/N=C\c2cc(Cl)ccc2O)o1	68.9% (active)
CCOC(=O)N1CCN(Cc2nc3ccc([N+](=O)[O-])cc3c(=O)n2-c2cccc(OC)c2)CC1	16.7% (inactive)
CC(C)(Oc1ccc(C2CC2(Cl)Cl)cc1)C(=O)O (centres undefined)	26.9% (inactive)
Cc1ccc(OCC(=O)OC(C)CN(C)Cc2ccccc2)cc1 (centres undefined)	-13.3% (inactive)
CCCCCOC(=O)C1=C(C)Nc2nnnn2C1c1ccc(OC)c(OC)c1OC (centres undefined)	-18% (inactive)
Cc1ccc(Nc2nnc(SC(C)C(=O)NC3CC3)s2)cc1 (centres undefined)	22.3% (inactive)
CCOc1cc(NC(=S)NCc2ccco2)c(OCC)cc1NC(=O)c1ccco1	9.15% (inactive)
COc1ccc(S(=O)(=O)N2CCC(C(=O)N3CCc4ccccc4C3)CC2)cc1OC	-18.3% (inactive)
O=C(NCc1ccccc1)C1=C[C@H](C2CC2)C[C@H](OCc2ccc(CO)cc2)O1	-19% (inactive)

SMILES	inhibition
Cc1cc(=O)n2c3c(cccc13)CCC2	0.512% (inactive)
CCOn1c(=O)c(=O)n(O)c2ccccc21	3.67% (inactive)
CN(C)c1ccc2c(=O)[nH][nH]c(=O)c2c1	4.05% (inactive)
N#Cc1c(N)sc2c1CCN(C(=O)OCc1ccccc1)C2	17.8% (inactive)
O=C(Cc1ccc(S(=O)(=O)N2CCOCC2)s1)NCCOc1ccccc1F	11.2% (inactive)
Cc1cccc(NC(=O)C2CCN(S(=O)(=O)c3cccc4cccnc34)CC2)c1	14% (inactive)
CC(C)Nc1ncnc2c1nnn2Cc1ccccc1	-2.35% (inactive)
COCCCNc1nc2c(-c3cccc(C)c3)nnn2c2ccc(Cl)cc12	55.3% (active)
Cc1ccc(NC(=S)NC(NC(=O)Cc2cccc3ccccc23)C(Cl)(Cl)Cl)cc1 (centres undefined)	79.8% (active)
COc1ccc(-c2nn(-c3ccccc3)cc2/C=N/Nc2ccccn2)cc1OC	34.3% (inactive)
N#Cc1ccc(Oc2cc(C(F)(F)F)nc(-c3ccccn3)n2)cc1	11.2% (inactive)
Cc1ccc(C(=O)NN(CCC#N)C2=NS(=O)(=O)c3ccccc32)cc1	6.64% (inactive)
CCc1nc(C)cn1S(=O)(=O)c1cc([N+](=O)[O-])ccc1Cl	66.2% (active)
Cc1ccc(CSc2nc3[nH]ncc3c(=O)[nH]2)cc1	-38.4% (inactive)
O=C(CCc1nnc(Cc2ccc3c(c2)OCO3)o1)NCCc1ccccc1Cl	6% (inactive)
CN(C(=O)c1cccc(NC(=O)Cc2ccc([N+](=O)[O-])cc2)c1)C1CCC1	15.3% (inactive)
COc1ccc(CCN2CC(C(=O)NCCN3CCNC3=O)CCC2=O)cc1 (centres undefined)	7.59% (inactive)
COCc1cc(=O)[nH]c(SC)n1	5.54% (inactive)
O=c1[nH]cccc1-c1nc2ccccc2n1Cc1ccc(Cl)cc1	-9.95% (inactive)
CC1=C(C(N)=O)C(c2ccc(Br)cc2)n2ncnc2N1 (centres undefined)	5.41% (inactive)
CC[C@H]1OC(=O)[C@H](C)[C@@H](O[C@H]2C[C@@](C)(OC)[C@@H](O)[C@H](C)O2)[C@H](C)[C@@H](O[C@@H]2O[C@H](C)C[C@H](N(C)C)[C@H]2O)[C@](C)(O)C[C@@H](C)[C@@H]2N[C@@H](COCCOC)O[C@H]([C@H]2C)[C@]1(C)O	-10.6% (inactive)
Cc1cc(C)cc(OCC(=O)Nc2cc(NC(=O)COc3cc(C)cc(C)c3)cc(C(=O)O)c2)c1	5.1% (inactive)
CCN(CC)S(=O)(=O)c1ccc(-c2cn3ccc(C)cc3n2)cc1	-58.3% (inactive)

SMILES	inhibition
COc1cc(SC)ccc1C(=O)Nc1cc(C)ccn1	-133% (inactive)
CCN([C@H](CO)C(C)C)S(=O)(=O)c1ccccc1Br	33.9% (inactive)
Cc1onc(-c2ccc(Cl)cc2)c1-c1ccnn1S(=O)(=O)c1ccc(Cl)cc1	16.6% (inactive)
Cc1ccc(Nc2nc(N)nc(CSc3nnc(C)s3)n2)cc1	-6.62% (inactive)
CCC1=Nc2cc(C(=O)NCCN3CCCC3)ccc2Sc2ccc(C)cc21	22.7% (inactive)
CC(C)(C)NC(=O)NC(=O)CN1CCC(Cc2ccccc2)CC1	12% (inactive)
CCOc1ccccc1N1CCN(C(=O)COc2ccc3c(C)cc(=O)oc3c2)CC1	18.6% (inactive)
Cc1ccc(N(NC(=O)C(C)(C)O)C(=O)c2ccccc2)cc1C	-3.58% (inactive)
COc1cccc(C(=O)Nc2nc3ccc(S(C)(=O)=O)cc3s2)c1	-20.5% (inactive)
COc1ccccc1C(=O)NC(=S)Nc1ccccc1N1CCCCC1	30% (inactive)
COc1cccc(CNC(=O)c2nnn(CC(=O)Nc3cc(Cl)ccc3C)c2N)c1	77.9% (active)
COc1ccc(C(=O)/C=C/c2cccnc2)c(OC)c1	54.3% (active)
c1ccc(-c2nccc(-c3ccc(-n4cnc5ccccc54)cc3)n2)nc1	28.4% (inactive)
Cn1cc([N+](=O)[O-])c(C(=O)Nc2ccc3c(c2)OCCO3)n1	15.1% (inactive)
N#Cc1ccc(C(=O)Nc2cccc3cccnc23)c(F)c1	56.2% (active)
Clc1cccc(Cl)c1OCCOCCNCc1ccccc1	89.2% (active)
CC(C)N1CCc2c(sc(NC(=O)Cc3ccccc3)c2C#N)C1	-40.8% (inactive)
COc1cc(/C=C2\Oc3ccc(C#Cc4ccc(O)cc4)cc3C2=O)cc(OC)c1	62.4% (active)
COc1ccc(CN2CCN(C(=O)CCC(=O)Nc3nnc(C(C)C)s3)CC2)cc1F	16.8% (inactive)
COC(=O)C1CCN(C(=O)COC(=O)c2cc(S(=O)(=O)N3CCOCC3)ccc2C)CC1	1.32% (inactive)
CCCOc1ccc(C2=CSC3=NCCN23)cc1Cl	28.9% (inactive)
O=C(NC(Nc1nc2ccc([N+](=O)[O-])cc2s1)(C(F)(F)F)C(F)(F)F)c1ccccc1	99.3% (active)
COC(=O)c1ccc(Nc2ncnc3sccc23)cc1	1.96% (inactive)

SMILES	inhibition
Cc1ccccc1NC(=O)c1ccccc1NS(=O)(=O)c1cccc2cccnc12	11.2% (inactive)
CCCOc1ccc(C2NC(=O)NC(c3ccccc3)=C2C(C)=O)cc1OCC (centres undefined)	14.8% (inactive)
Cc1nn(CCOc2ccc(Br)cc2)c(C)c1[N+](=O)[O-]	18.2% (inactive)
O=C(NN1C(=O)C2C(C1=O)C1C=CC2C12CC2)c1ccccc1Cl (centres undefined)	4.22% (inactive)
O=C(Nc1ccnn1C1CCN(C/C=C/c2ccc(F)cc2)CC1)C1CCCC1	22.3% (inactive)
O=C(CCNS(=O)(=O)c1ccc(Br)cc1)NCC1CCCO1 (centres undefined)	-4.62% (inactive)
COC(=O)c1sc(SC)c(S(=O)(=O)C(C)C)c1N/N=C(\C#N)S(=O)(=O)c1ccccn1	9.73% (inactive)
COc1cc([N+](=O)[O-])ccc1NC(=O)CN1CCCC1	-4.27% (inactive)
CCN1C(=O)/C(=C\N2CCOCC2)SC1=S	7.76% (inactive)
COc1ccccc1C(=O)NC(=O)COC(=O)C1CC1	-22.8% (inactive)
CN1C(=O)/C(=C/c2ccco2)SC1=Nc1cccc(C(=O)O)c1	-14.1% (inactive)
COc1ccc(C(C(=O)NC2CCCCC2)N(C(=O)c2snc(C(N)=O)c2N)c2ccccc2OC)cc1 (centres undefined)	23.2% (inactive)
O=C(Nc1ccncc1)Nc1ccc(F)cc1	14% (inactive)
Cn1c(N)cc(-c2ccc(F)cc2)c(C#N)c1=O	14% (inactive)
CCOC(=O)Cc1csc(SCC(=O)Nc2ccc(C)cc2F)n1	7.22% (inactive)
COc1ccc(N=Cc2c(O)[nH]c3ccccc23)cc1OC	61.3% (active)
CCCCCCSc1ccc([C@@H]2[C@@H]3C(=O)N(CC)C(=O)[C@@H]3[C@]3(C(=O)OC)CCCCN23)cc1OC	54.2% (active)
COc1ccc(C(=O)N2CC3(C)CC2CC(C)(C)C3)cc1OC (centres undefined)	16.7% (inactive)
O=C(COC(=O)c1cnccn1)Nc1ccc(Cl)cc1C(F)(F)F	-11.4% (inactive)
CCc1ccc(CNC(=O)C2CCN(c3nnc(C)c4c(C)n(-c5ccc(C)cc5)nc34)CC2)cc1	89% (active)
